Hits are enriched below; roughly 1% of the tested compounds scored in any of these assays.
Y pestis TopoI = inhibitors of Yersinia pestis topoisomerase I; Y. pestis Topo-I cleavage product accumulation, plate reader; activity, % at 10 µM; actives 0.064% (n = 360,000); AID 504884; in the data active = activity above about 50%, passing the limit was not always enough
BioA inh = BioA (M. tuberculosis) enzyme inhibition; AID 602481; purified M. tuberculosis BioA enzyme, plate reader; actives 0.096% (n = 360,000); inhibition, % at 9.99 µM; in the data active = inhibition above about 40%
TcdB inh = inhibitors of Clostridioides difficile toxin B glycohydrolase. TcdB glycohydrolase enzymatic assay, plate reader. inhibition, % at 9.99 µM. actives 0.24% (n = 350,000). AID 652162; in the data active = inhibition above about 10%
FadD28 binding = inhibitors of Mycobacterium tuberculosis FadD28 bisubstrate binding. actives 0.22% (n = 360,000). inhibition, % at 12.5 µM. FadD28 bisubstrate probe binding, fluorescence polarization; in the data active = inhibition above about 8.5%, passing the limit was not always enough
MazEF act = MazEF (E. coli) toxin RNase activation | P0AE70 | FAM/BHQ RNA-DNA oligo cleavage fluorescence, 5 h | activation, % at 20 µM | actives 0.32% (n = 350,000); in the data active = activation above about 50%
Target sequence (P0AE70 whole entry, looked up): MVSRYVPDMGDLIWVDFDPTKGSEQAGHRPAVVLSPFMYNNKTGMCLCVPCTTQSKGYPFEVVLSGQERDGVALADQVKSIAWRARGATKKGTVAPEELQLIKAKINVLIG
DUSP3 inh = DUSP3 (human) phosphatase inhibition | recombinant VHR phosphatase, pNPP absorbance | P51452 | inhibition, % at 13.3 µM | AID 1654 | actives 0.52% (n = 290,000); in the data active = inhibition above about 50%
Target sequence (P51452 whole entry, looked up): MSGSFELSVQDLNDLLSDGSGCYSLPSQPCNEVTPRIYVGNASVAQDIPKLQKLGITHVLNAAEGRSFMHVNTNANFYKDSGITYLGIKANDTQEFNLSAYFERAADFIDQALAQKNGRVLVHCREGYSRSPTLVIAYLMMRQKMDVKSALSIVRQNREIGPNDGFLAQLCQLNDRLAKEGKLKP
A number is an active result; i = inactive; nt = no result shown; ! = not confirmed by another sample.

SMILES | Y pestis TopoI | BioA inh | TcdB inh | FadD28 binding | MazEF act | DUSP3 inh
O=C(C[C@H]1C[C@H]2c3cc(NC(=O)c4cccnc4)ccc3O[C@H]2[C@@H](CO)O1)NCc1cc(F)ccc1F | nt | i | i | nt | nt | nt
NS(=O)(=O)c1ccc(Nc2nc(-c3ccc(O)cc3)cs2)cc1 | i | i | nt | 10 | i | i
C[C@H](CO)N1C[C@H](C)[C@@H](CN(C)Cc2ccc(-c3ccccc3)cc2)Oc2ccc(NC(=O)CCCCCC(=O)Nc3ccccc3N)cc2CC1=O | nt | i | i | nt | nt | nt
Cc1ccc(C(=O)NCCCNC(=O)c2ccco2)cn1 | i | i | i | i | i | 56
O=C(O)COc1ccccc1C=NNc1ccc([N+](=O)[O-])cc1S(=O)(=O)Nc1ccc(Cl)cc1 | i | i | i | 16 | i | nt
NS(=O)(=O)c1cccc(NS(=O)(=O)c2ccc(/C=C/C(=O)OCC(=O)c3ccccc3)cc2)c1 | i | i | i | 10.4 | i | i
CC(NC(=O)CN(C)S(=O)(=O)c1cccc2nsnc12)c1ccccc1 (stereo not given) | i | i | i | i | 97 | i
COc1ccc(CN(C)C[C@H]2Oc3ccc(NS(=O)(=O)c4ccc(F)cc4)cc3CC(=O)N([C@H](C)CO)C[C@@H]2C)cc1 | nt | nt | i | nt | nt | nt
COc1ccc(-c2cn3cc(Cl)ccc3n2)cc1OC | i | i | i | i | i | 53
COc1ccccc1N=Cc1c(C)c(C#N)c2[nH]c3ccccc3n2c1=O | i | i | i | i | 143 | i
O=C(NCc1ccc(F)cc1)C1CCCN1C(=O)Nc1ccccc1 (stereo not given) | i | i | i | i | i | 59
C/C(=N\N=C(/N)SC1CC(=O)N(c2ccccc2)C1=O)c1cccs1 (stereo not given) | i | i | nt | i | i | i
COCCn1c(C)cc(/C=N/NC(=O)c2cc3ccccc3cc2O)c1C | i | nt | nt | 11 | i | nt
O=C(Cc1ccncc1)Nc1ccc2c(c1)[C@@H]1C[C@H](CC(=O)N3CCCCC3)O[C@@H](CO)[C@@H]1O2 | nt | i | i | nt | nt | nt
CCC(C)(C)C1CCC(=NNS(=O)(=O)c2ccc(C)c([N+](=O)[O-])c2)CC1 (stereo not given) | i | nt | i | i | 125 | i
O=C(CSc1ccc2c(c1)OCCO2)Nc1ccccc1 | i | i | i | i | i | nt
O=C(N/N=C/c1c(O)ccc2ccccc12)c1cccc(C(F)(F)F)c1 | i | nt | nt | i | 75.3 | i
Cc1ccc(S(=O)(=O)N2C(=O)CCC2C(=O)N2CCCCC2)cc1 (stereo not given) | i | i | i | i | i | 52.0
C[C@H]1CN([C@@H](C)CO)C(=O)c2cc(C#Cc3ccncc3)cnc2O[C@@H]1CN(C)CC1CCCCC1 | nt | i | i | nt | nt | nt
COc1ccc2cc(C(=O)NCc3ccco3)c(=Nc3ccc(C(=O)O)cc3)oc2c1 | i | i | nt | i | i | i
Cc1ccc(C2=NS(=O)(=O)N(C)C(C(=O)NC(C)c3ccccc3)=C2)cc1 (stereo not given) | i | i | i | i | i | i
CN1CCN(C(=O)C[C@H]2C[C@@H]3c4cc(NC(=O)c5cccnc5)ccc4O[C@@H]3[C@H](CO)O2)CC1 | nt | i | nt | nt | nt | nt
COc1ccc(O)c(/C=N/NC(=S)Nc2cccc(S(=O)(=O)N(C)C)c2)c1 | i | i | nt | 17.6 | i | i
O=C(/C=C/c1ccco1)NC(=S)Nc1ccccc1N1CCCC1 | i | nt | nt | i | i | 56
COc1ccc(OCC(O)COc2ccc(C(=O)O)cc2)cc1 (stereo not given) | i | i | nt | i | i | 51
SMILES | Y pestis TopoI | BioA inh | TcdB inh | FadD28 binding | MazEF act | DUSP3 inh
O=C(CCN1CCCCC1)N[C@@H]1CC[C@H](CCn2cc(-c3ccc(F)cc3)nn2)O[C@H]1CO | nt | i | i | nt | nt | nt
C[C@H](CO)N1C[C@H](C)[C@@H](CN(C)C(=O)Nc2ccc(C(F)(F)F)cc2)Oc2ccc(NC(=O)C3CCCCC3)cc2C1=O | i | i | 13.5! | i | i | nt
C[C@H](CO)N1C[C@H](C)[C@@H](CN(C)C(=O)Nc2ccc(C(F)(F)F)cc2)Oc2c(NS(=O)(=O)c3cn(C)cn3)cccc2C1=O | i | i | 13.5! | i | i | nt
CCc1c(C(=O)NCCc2cccc(C)c2)[nH]c(C)c1C(C)=O | i | i | i | i | i | i
C[C@@H]1CN([C@H](C)CO)C(=O)c2cc(NC(=O)Cn3cnnn3)ccc2O[C@H]1CN(C)C(=O)Nc1ccc2c(c1)OCO2 | nt | i | i | nt | nt | nt
O=C(N[C@@H]1CC[C@@H](CCNC(=O)C2CC2)O[C@H]1CO)c1ccncc1 | nt | i | i | nt | nt | nt
COc1cc(C2C(C#N)=C(N)OC3=C2C(=O)CC(C)(C)C3)c([N+](=O)[O-])cc1OC (stereo not given) | i | nt | nt | i | i | i
COc1ccc(Cl)cc1N(CC(=O)NC1CC2CCC1C2)S(=O)(=O)c1ccccc1 (stereo not given) | i | i | i | i | i | i
Cn1cccc1/C=C1/C(=O)NC(=S)N(Cc2ccc(F)cc2)C1=O | i | i | i | 44 | i | i
C[C@@H]1CCCCO[C@@H](CN(C)C)[C@H](C)CN([C@H](C)CO)C(=O)c2cc(N(C)C)ccc2O1 | nt | i | i | nt | nt | nt
CCN(CC)c1nc(N)c(C#N)c(CC#N)c1C#N | i | i | i | i | i | nt
Brc1ccc(-c2nc3ccc(Br)cn3c2Cc2ccccc2)cc1 | nt | i | i | i | nt | nt
COC(=O)c1ccccc1NC(=O)Cn1cnc2c(cnn2-c2ccccc2)c1=O | i | i | i | i | 63 | i
CC1=C(C#N)C(=O)NC(=O)/C1=C\c1ccc(-c2cc(C)c(C)cc2[N+](=O)[O-])o1 | i | i | i | 14.7 | i | i
COc1ccccc1-n1c(SCC(=O)O)nc2c(sc(=S)n2-c2ccc(C)c(C)c2)c1=O | i | nt | 11.2 | i | i | i
CCCC(=O)N1CC2(C1)CN(Cc1ccc(Cl)cc1)[C@H](CO)c1[nH]c3cc(OC)ccc3c12 | nt | nt | i | nt | nt | nt
CC(Sc1ncnc2sccc12)C(=O)Nc1ccc(S(N)(=O)=O)cc1 (stereo not given) | i | nt | i | i | i | nt
COc1ccccc1CNC(=O)CN(c1ccc(C)cc1)S(=O)(=O)c1c(C)n[nH]c1C | i | i | 31 | i | i | i
COc1ccc(-c2nc3ccc([N+](=O)[O-])cc3[nH]2)cc1 | i | nt | 13.8 | i | i | i
Cc1cccc(NC(=S)N/N=C/c2cccc([N+](=O)[O-])c2)c1 | i | i | nt | i | 58 | i
COc1ccc(C2C(C#N)=C(N)SC(N)=C2C#N)cc1OC | i | 42.6 | nt | i | i | i
COCC(=O)Nc1ccc2c(c1)C(=O)N(C)[C@@H]1CC[C@@H](CC(=O)NCc3ccc(OC)cc3)O[C@@H]1CO2 | nt | i | nt | nt | nt | nt
COc1ccc(OC)c(N(CC(=O)NC2CC3CCC2C3)S(=O)(=O)c2ccccc2)c1 (stereo not given) | i | i | i | i | i | 59
Cc1cccnc1NC(=S)NCCc1ccccc1 | i | nt | i | i | i | i
COc1ccc(-n2nc(C(=O)NCC(=O)N3CCC4(CC3)OCCO4)c3ccccc3c2=O)c(OC)c1 | i | i | i | i | i | 56
O=C(CSc1ccccn1)Nc1ccc2ccccc2c1 | nt | nt | nt | nt | nt | i
O=[N+]([O-])c1nn(-c2ccc3c(c2)OCCO3)n(O)c1=NCc1ccccc1Cl | i | i | i | i | 71 | i
CCNC(=S)N/N=C/c1c(C)nn(-c2cccc(Cl)c2)c1Cl | i | nt | i | i | i | i
Cc1ccc(-n2[nH]c(C)c(/C=N/Nc3ccc([N+](=O)[O-])cc3[N+](=O)[O-])c2=O)cc1C | i | nt | nt | i | i | 50

Compound activity as filed in PubChem BioAssay.
